Source: the supplement of paper PMC12669032
Unmarked numbers belong to inactive results.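 Rule for the calls: active = AUC reduced over 20% with Padj below 0.05 in at least 2 of 3 replicates; inactive = otherwise.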

Experiments:
Test in all cases: growth AUC relative to DMSO control (median of replicates) (fraction); higher = more growth (less inhibition), active = hit call of the paper
Settings in all cases: 20 µM; 24 h
Akkermansia muciniphila = tested on: Akkermansia muciniphila
Outline: (§1)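 Each value is the median of three biological replicates, grown on separate days, of a gut bacterial monoculture incubated anaerobically at 37 °C in mGAM with 20 µM compound (1% DMSO). Cultures started at OD600 0.05 and were read at OD600 hourly for 24 h, with the minimum OD set to 0. Area under the growth curve was normalised to the plate median of solvent-only wells, or to row and column medians on the industrial chemical plate.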

Bacteroides caccae = tested on: Bacteroides caccae
Outline: as §1

Bacteroides clarus = tested on: Bacteroides clarus
Outline: as §1

Bacteroides dorei = tested on: Bacteroides dorei
Outline: as §1

Bacteroides stercoris = tested on: Bacteroides stercoris
Outline: as §1

[1] = tested on: Bacteroides thetaiotaomicron
Outline: as §1

Bacteroides uniformis = tested on: Bacteroides uniformis
Outline: as §1

[2] = tested on: Bifidobacterium longum subsp. longum
Outline: as §1

Clostridium difficile = tested on: Clostridium difficile
Outline: as §1

Collinsella aerofaciens = tested on: Collinsella aerofaciens
Outline: as §1

Coprococcus comes = tested on: Coprococcus comes
Outline: as §1

Escherichia coli ED1a = tested on: Escherichia coli ED1a
Outline: as §1

Escherichia coli IAI1 = tested on: Escherichia coli IAI1
Outline: as §1

Eubacterium rectale = tested on: Eubacterium rectale
Outline: as §1

[3] = tested on: Fusobacterium nucleatum subsp. animalis
Outline: as §1

Lactobacillus gasseri = tested on: Lactobacillus gasseri
Outline: as §1

Lactobacillus paracasei = tested on: Lactobacillus paracasei
Outline: as §1

Odoribacter splanchnicus = tested on: Odoribacter splanchnicus
Outline: as §1

[4] = tested on: Parabacteroides distasonis
Outline: as §1

Parabacteroides merdae = tested on: Parabacteroides merdae
Outline: as §1

SMILES | growth AUC (Akkermansia muciniphila) | growth AUC (Bacteroides caccae) | growth AUC (Bacteroides clarus) | growth AUC (Bacteroides dorei) | growth AUC (Bacteroides stercoris) | growth AUC [1] | growth AUC (Bacteroides uniformis) | growth AUC [2] | growth AUC (Clostridium difficile) | growth AUC (Collinsella aerofaciens) | growth AUC (Coprococcus comes) | growth AUC (Escherichia coli ED1a) | growth AUC (Escherichia coli IAI1) | growth AUC (Eubacterium rectale) | growth AUC [3] | growth AUC (Lactobacillus gasseri) | growth AUC (Lactobacillus paracasei) | growth AUC (Odoribacter splanchnicus) | growth AUC [4] | growth AUC (Parabacteroides merdae)
CN(C)C(=O)NC1CCCCCCC1 | 0.984 | 1.01 | 1.01 | 0.996 | 1.09 | 0.99 | 0.972 | 1.01 | 1.03 | 1.01 | 1.03 | 0.999 | 0.998 | 1.06 | 1.04 | 1.04 | 0.978 | 0.948 | 1.02 | 1.01
CCCCCCCC/C=C\CCCCCCCCCCCC(=O)O | 1.05 | 1.01 | 1.02 | 0.995 | 1.01 | 1.02 | 1.01 | 0.902 | 1 | 0.983 | 0.96 | 1.02 | 1.01 | 0.983 | 1.02 | 0.979 | 0.991 | 1 | 0.914 | 1.01
Nc1ccc(O)cc1 | 0.951 | 1 | 1.01 | 0.998 | 1.11 | 1.01 | 1.03 | 0.921 | 1.01 | 1.01 | 1.01 | 1.06 | 1.01 | 1.12 | 1.12 | 1.08 | 1.08 | 1.05 | 0.954 | 1.04
COC(=O)CC(NC(=O)[C@@H](NC(=O)OC(C)C)C(C)C)c1ccc(Cl)cc1 (stereo not given in full) | 1.08 | 0.934 | 0.991 | 1.02 | 1.34 | 0.981 | 0.934 | 1.01 | 1.01 | 0.963 | 0.954 | 1.02 | 0.986 | 0.993 | 1.11 | 1.01 | 0.992 | 0.87 | 0.954 | 1.01
CC(C)(C)C(O)/C(=C\c1ccc(Cl)cc1)n1cncn1 (stereo not given) | 1.05 | 0.903 | 0.987 | 0.919 | 1.19 | 0.958 | 0.973 | 1.04 | 0.991 | 0.969 | 1.03 | 0.988 | 1.03 | 0.978 | 0.987 | 0.943 | 1.05 | 0.976 | 0.959 | 0.948
O=C1NC(=O)c2ccccc21 | 1.09 | 0.873 | 1.02 | 1 | 1.31 | 1 | 1.01 | 1.04 | 1.01 | 0.982 | 1.02 | 1.02 | 1.02 | 0.984 | 1.05 | 1.06 | 1.04 | 0.89 | 1.02 | 1.02
O=c1oc(-c2ccccc2)nc2ccccc12 | 0.96 | 1.01 | 0.984 | 0.979 | 0.955 | 0.966 | 0.971 | 0.947 | 0.994 | 0.976 | 0.996 | 0.967 | 0.946 | 0.948 | 0.935 | 0.971 | 0.915 | 0.893 | 1.05 | 0.988
CCCN(CCOc1c(Cl)cc(Cl)cc1Cl)C(=O)NC=O | 1.04 | 0.938 | 0.948 | 0.947 | 1.07 | 0.94 | 0.957 | 0.968 | 1.01 | 0.995 | 0.965 | 1.04 | 0.993 | 1.02 | 1.01 | 1.09 | 0.9 | 0.956 | 0.925 | 0.991
CC(C)N(C(=O)C(=O)O)c1ccc(F)cc1 | 1.04 | 1.02 | 1.03 | 1.02 | 1.23 | 1.02 | 0.993 | 1.05 | 1.03 | 1.01 | 0.985 | 1.03 | 1.02 | 1.05 | 1.18 | 1.05 | 1 | 1.04 | 1 | 1.01
O=C(O)C1(C(=O)Nc2ccc(Cl)cc2Cl)CC1 | 1.06 | 1.06 | 0.956 | 1.05 | 1.1 | 1.03 | 1.04 | 0.998 | 1.01 | 1.01 | 1.01 | 1.02 | 1.02 | 0.98 | 1.03 | 0.955 | 0.999 | 0.994 | 0.909 | 1.01
Cc1nn(C)c(Oc2ccccc2)c1/C=N/OCc1ccc(C(=O)OC(C)(C)C)cc1 | 1.04 | 1.01 | 1.03 | 0.974 | 0.961 | 0.982 | 0.969 | 0.944 | 1.02 | 0.963 | 0.996 | 0.984 | 0.991 | 0.907 | 0.973 | 0.901 | 1.01 | 1.01 | 1.03 | 0.925
COc1nc(NC(=O)NS(=O)(=O)c2ccccc2C(F)(F)F)nc(C(F)(F)F)n1 | 1.06 | 1.03 | 0.979 | 0.971 | 1 | 0.974 | 1 | 1.01 | 0.987 | 1.01 | 1.01 | 0.99 | 1 | 0.979 | 0.988 | 0.899 | 0.986 | 1.06 | 0.996 | 0.964
CC(C)(c1cc(Br)c(O)c(Br)c1)c1cc(Br)c(O)c(Br)c1 | 0.904 | 0.0238 (active) | 0.0496 (active) | 0.675 (active) | 0.0125 (active) | 0.662 (active) | 0.297 (active) | 0.252 (active) | 0.0683 (active) | 0.0491 (active) | 0.41 (active) | 1.04 | 0.997 | 0.0259 (active) | 0.465 (active) | 0.136 (active) | 0.0653 (active) | 0.0465 (active) | 0.0802 (active) | 0.151 (active)
S=C([S-])NCCNC(=S)[S-].[Zn+2] | 1.16 | 1.05 | 0.989 | 0.999 | 0.983 | 0.978 | 1.03 | 0.995 | 0.972 | 0.992 | 0.994 | 0.998 | 0.992 | 1.1 | 0.978 | 0.966 | 1.01 | 0.999 | 1.01 | 0.974
COC(=O)Cc1cccc2ccccc12 | 1.01 | 1.01 | 0.989 | 0.965 | 1.07 | 0.995 | 1 | 1.02 | 1.01 | 0.96 | 0.997 | 0.969 | 0.968 | 1.07 | 0.996 | 0.924 | 0.974 | 1.08 | 0.986 | 0.995
